PPARg SRC-3 ag = PPARgamma-driven SRC-3 recruitment agonism. P37231. biochemical PPARgamma/SRC-3 coactivator recruitment assay. activation, % at 8 µM. hit rate 0.26% among 200,000; in the data active = activation above about 23%;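 also: 0% = DMSO and 100% = reference agonist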
Target sequence (P37231 whole entry, looked up): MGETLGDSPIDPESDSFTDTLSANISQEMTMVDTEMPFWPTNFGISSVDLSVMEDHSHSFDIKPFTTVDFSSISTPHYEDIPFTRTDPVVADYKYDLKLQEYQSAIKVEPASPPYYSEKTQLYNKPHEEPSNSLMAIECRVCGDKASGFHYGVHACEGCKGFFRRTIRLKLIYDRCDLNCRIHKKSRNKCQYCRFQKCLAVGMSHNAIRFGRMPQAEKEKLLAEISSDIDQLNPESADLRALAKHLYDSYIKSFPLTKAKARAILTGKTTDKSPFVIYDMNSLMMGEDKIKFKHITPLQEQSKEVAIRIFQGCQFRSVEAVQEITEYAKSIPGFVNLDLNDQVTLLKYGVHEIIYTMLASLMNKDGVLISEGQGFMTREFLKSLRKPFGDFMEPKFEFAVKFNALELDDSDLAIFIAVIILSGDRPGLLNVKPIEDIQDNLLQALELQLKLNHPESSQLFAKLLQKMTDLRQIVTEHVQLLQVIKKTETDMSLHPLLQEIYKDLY
SRC3 TRFRET art = TR-FRET artefact, counter-screen to PPARgamma/SRC-3 agonist assay. AID 1048. PPARgamma/SRC-3 format; active compounds read high. TR-FRET ratio at 8 µM. hit rate 0.39% among 99,000
PPARg SRC-1 ag = promotes SRC-1 coactivator recruitment by human PPARgamma. hit rate 0.41% among 200,000. activation, % at 8 µM. P37231. PPARgamma-SRC-1 coactivator recruitment biochemical assay; in the data active = activation above about 19%;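 also: 0% = DMSO and 100% = reference agonist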
TR-FRET SRC-2 ct = counter-screen for PPARgamma SRC-2 recruitment agonists: TR-FRET artefact. active compounds read high. TR-FRET ratio at 8 µM. hit rate 0.4% among 200,000. AID 1049
SRC1 TRFRET art = TR-FRET artefact, counter-screen to PPARgamma/SRC-1 agonist assay; hit rate 0.34% among 99,000; TR-FRET detection artefact counter-screen, emission ratio; active compounds read high; TR-FRET ratio at 8 µM; in the data active = TR-FRET ratio above about 2300
PPARg SRC2 recr = promotes SRC-2 coactivator recruitment by human PPARgamma; PPARgamma LBD-SRC-2 recruitment, biochemical; hit rate 0.34% among 200,000; activation, % at 8 µM; P37231; in the data active = activation above about 22%;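 also: 0% = vehicle and 100% = reference agonist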
Active calls of the source: *. In the library only some 0.9% were active in any assay of this set; here they are far more common. Rule as the data show it, unless noted: active = TR-FRET ratio above about 2000; inactive = the rest.

What do the screens show for `O=C1c2cccc(OCC(=O)N3CCCc4ccccc43)c2CCN1Cc1ccc(Br)cc1`?
PPARg SRC-3 ag: -6; SRC3 TRFRET art: 1560; PPARg SRC-1 ag: 1; TR-FRET SRC-2 ct: 1367; SRC1 TRFRET art: 1638; PPARg SRC2 recr: -7

Results for Cn1c(=O)c(C(=O)NC2CCCCCCC2)c(O)c2ccccc21 ?
PPARg SRC-3 ag: -2; SRC3 TRFRET art: 1661; PPARg SRC-1 ag: 50*; TR-FRET SRC-2 ct: 1608; SRC1 TRFRET art: 3217*; PPARg SRC2 recr: 8

What do the screens show for `CCN1/C(=C/C=C/C=C/c2sc3ccccc3[n+]2CC)Sc2ccccc21`?
PPARg SRC-3 ag: 339*; SRC3 TRFRET art: 13609*; PPARg SRC-1 ag: 448*; TR-FRET SRC-2 ct: 10856*; SRC1 TRFRET art: 14504*; PPARg SRC2 recr: 541*

What do the screens show for `CCOc1ccc(-c2nn(-c3ccccc3)cc2/C=C2\SC(=S)N(C3CCS(=O)(=O)C3)C2=O)cc1` (configuration not stated)?
PPARg SRC-3 ag: -13; PPARg SRC-1 ag: -4; TR-FRET SRC-2 ct: 1500; PPARg SRC2 recr: -8

Results for Cc1nc(SCC(=O)Nc2ccc(F)cc2)c(C#N)c(C)c1CC(=O)c1ccc(Br)cc1 ?
PPARg SRC-3 ag: 8; PPARg SRC-1 ag: 22*; TR-FRET SRC-2 ct: 1535; PPARg SRC2 recr: 8

Results for CC(=O)c1ccc(NC(=O)CSc2nc(=O)cc(N)n2-c2ccccc2)cc1 ?
PPARg SRC-3 ag: -3; SRC3 TRFRET art: 1627; PPARg SRC-1 ag: 5; TR-FRET SRC-2 ct: 1494; SRC1 TRFRET art: 1566; PPARg SRC2 recr: 4

What do the screens show for `Cc1cc(=O)[nH]c2c1c(C)nn2C1CCCC1`?
PPARg SRC-3 ag: 4; PPARg SRC-1 ag: 7; TR-FRET SRC-2 ct: 4512*; PPARg SRC2 recr: 73*

Results for COc1ccc(-c2oc3ncnc(NCCCN4CCOCC4)c3c2-c2ccc(OC)cc2)cc1 ?
PPARg SRC-3 ag: -1; PPARg SRC-1 ag: 1; TR-FRET SRC-2 ct: 1464; PPARg SRC2 recr: -3

Results for S=C(c1cn(CCOc2cccc3ccccc23)c2ccccc12)N1CCCC1 ?
PPARg SRC-3 ag: 19; SRC3 TRFRET art: 3153*; PPARg SRC-1 ag: 15; TR-FRET SRC-2 ct: 3070*; SRC1 TRFRET art: 3691*; PPARg SRC2 recr: 19

Results for Cc1ccc(C(=O)N(c2c(C)n(C)n(-c3ccccc3)c2=O)C(C)C)cc1 ?
PPARg SRC-3 ag: -2; PPARg SRC-1 ag: 1; TR-FRET SRC-2 ct: 1368; PPARg SRC2 recr: 0

How did COc1c(OC)c(O)c2c(=O)cc(-c3c(O)cccc3O)oc2c1OC do in these assays?
PPARg SRC-3 ag: 0; SRC3 TRFRET art: 1661; PPARg SRC-1 ag: 21*; TR-FRET SRC-2 ct: 1598; SRC1 TRFRET art: 1922; PPARg SRC2 recr: 2

What do the screens show for `O=C(C1=C[C@H](c2coc3ccccc3c2=O)C[C@H](OCCCCO)O1)N1CCN(Cc2ccc3c(c2)OCO3)CC1`?
PPARg SRC-3 ag: -3; SRC3 TRFRET art: 1557; PPARg SRC-1 ag: -2; TR-FRET SRC-2 ct: 1557; SRC1 TRFRET art: 1767; PPARg SRC2 recr: 3

Results for CCOC(=O)CNC(=O)CSc1nc2cccnc2n1C1CCCCC1 ?
PPARg SRC-3 ag: 2; PPARg SRC-1 ag: 4; TR-FRET SRC-2 ct: 1557; PPARg SRC2 recr: 3

What do the screens show for `O=C(CNCC1(N2CCOCC2)CCCCC1)Nc1ccc(Cl)cc1`?
PPARg SRC-3 ag: 1; SRC3 TRFRET art: 1601; PPARg SRC-1 ag: 4; TR-FRET SRC-2 ct: 1497; SRC1 TRFRET art: 1519; PPARg SRC2 recr: -9

How did CCCSc1nc(C)c(CC(=O)O)c(=O)[nH]1 do in these assays?
PPARg SRC-3 ag: -4; PPARg SRC-1 ag: 3; TR-FRET SRC-2 ct: 1709; PPARg SRC2 recr: 7

Results for CSc1ccccc1NC(=O)Cn1c(-c2cscn2)nc2ccccc21 ?
PPARg SRC-3 ag: 3; PPARg SRC-1 ag: 24*; TR-FRET SRC-2 ct: 1477; PPARg SRC2 recr: 1

How did COC(=O)c1ccc(C(=O)OC)c(NC(=O)C(C)(C)C)c1 do in these assays?
PPARg SRC-3 ag: 0; SRC3 TRFRET art: 1496; PPARg SRC-1 ag: 46*; TR-FRET SRC-2 ct: 1765; SRC1 TRFRET art: 3181*; PPARg SRC2 recr: 9

Results for CCc1ccc(N(C(=O)c2csnn2)C(C(=O)NC(C)(C)C)c2cccnc2)cc1 (configuration not stated) ?
PPARg SRC-3 ag: -2; SRC3 TRFRET art: 1691; PPARg SRC-1 ag: 0; TR-FRET SRC-2 ct: 2266*; SRC1 TRFRET art: 1763; PPARg SRC2 recr: 23*

Results for Cc1cc2nc(-c3ccc(SCc4ccc(C#N)cc4)nc3)[nH]c2cc1C ?
PPARg SRC-3 ag: 10; PPARg SRC-1 ag: 5; TR-FRET SRC-2 ct: 2209*; PPARg SRC2 recr: 12

Results for N#CC1=C(S)N(c2ccccc2)C(c2ccc(-c3cccc(Cl)c3)o2)NC1=O (configuration not stated) ?
PPARg SRC-3 ag: 4; SRC3 TRFRET art: 1991; PPARg SRC-1 ag: 6; TR-FRET SRC-2 ct: 1822; SRC1 TRFRET art: 2388*; PPARg SRC2 recr: 10

How did O=C(CSc1nnc(-c2cccs2)n1-c1ccccc1)N1CCc2ccccc21 do in these assays?
PPARg SRC-3 ag: -4; PPARg SRC-1 ag: 30*; TR-FRET SRC-2 ct: 1416; PPARg SRC2 recr: 6

Results for N#CCCN(C(=O)COC(=O)C1CCN(S(=O)(=O)c2cccs2)CC1)c1ccccc1 ?
PPARg SRC-3 ag: 5; SRC3 TRFRET art: 1576; PPARg SRC-1 ag: 4; TR-FRET SRC-2 ct: 1501; SRC1 TRFRET art: 1903; PPARg SRC2 recr: 2

How did CSc1ncccc1C(=O)OCC(=O)c1ccc(Br)s1 do in these assays?
PPARg SRC-3 ag: 16; SRC3 TRFRET art: 3227*; PPARg SRC-1 ag: 11; TR-FRET SRC-2 ct: 1749; SRC1 TRFRET art: 2355*; PPARg SRC2 recr: 15

Results for CCNc1ccc(S(=O)(=O)N(C)C)cc1NCC(=O)Nc1ccccc1Cl ?
PPARg SRC-3 ag: 4; SRC3 TRFRET art: 1664; PPARg SRC-1 ag: 8; TR-FRET SRC-2 ct: 1614; SRC1 TRFRET art: 1915; PPARg SRC2 recr: 7

What do the screens show for `Brc1ccc(-c2csc(N/N=C/c3ccco3)n2)cc1`?
PPARg SRC-3 ag: 1; SRC3 TRFRET art: 1608; PPARg SRC-1 ag: 3; TR-FRET SRC-2 ct: 1757; SRC1 TRFRET art: 1707; PPARg SRC2 recr: 22*

What do the screens show for `Cc1ccc(S(=O)(=O)N2CCCCC2)cc1NC(=O)CSc1nccn1C`?
PPARg SRC-3 ag: 3; SRC3 TRFRET art: 1625; PPARg SRC-1 ag: 4; TR-FRET SRC-2 ct: 1736; SRC1 TRFRET art: 2368*; PPARg SRC2 recr: -4

Results for Cc1ccc(C(=O)C(C)OC(=O)C2CC(=O)N(C3CCCCC3)C2)cc1 (configuration not stated) ?
PPARg SRC-3 ag: -3; PPARg SRC-1 ag: 2; TR-FRET SRC-2 ct: 1400; PPARg SRC2 recr: -2

What do the screens show for `O=C(NCc1ccccn1)c1cc(-c2ccc(-c3ccccc3)cc2)nc2ccccc12`?
PPARg SRC-3 ag: -1; SRC3 TRFRET art: 2387*; PPARg SRC-1 ag: 2; TR-FRET SRC-2 ct: 1653; SRC1 TRFRET art: 1888; PPARg SRC2 recr: 1

What do the screens show for `CCOC(=O)C1=C(C)NC(SCC(=O)O)=NC1c1ccccc1` (configuration not stated)?
PPARg SRC-3 ag: -1; SRC3 TRFRET art: 1400; PPARg SRC-1 ag: 13; TR-FRET SRC-2 ct: 2481*; SRC1 TRFRET art: 1965; PPARg SRC2 recr: 40*

How did COc1ccc(/C=C2\N=C(SC)NC2=O)cc1 do in these assays?
PPARg SRC-3 ag: 16; PPARg SRC-1 ag: 4; TR-FRET SRC-2 ct: 1784; PPARg SRC2 recr: 22*

Results for COc1cc(C(=O)Nc2nc3ccc4nc(C)sc4c3s2)cc(OC)c1OC ?
PPARg SRC-3 ag: 9; PPARg SRC-1 ag: 16; TR-FRET SRC-2 ct: 1480; PPARg SRC2 recr: 4

Compound activity from PubChem BioAssay.
